Bioassay records as filed in PubChem BioAssay.
Rows were chosen to be rich in hits. Some 6.7% of all compounds tested hit in one or more screens of this group.
C diff growth: inhibitors of Clostridium difficile growth; Clostridium difficile clinical isolate growth, OD600, 24 h; hits give low values; growth activity, negative = inhibition, % at 16 µg/mL (by protocol); 0.25% of 86,000 active;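 active means mean growth activity at or below -80% and every replicate also at or below -80%; inconclusive means mean at or below -80% but some replicate above -80%; inactive means mean growth activity above -80%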
Pf Dd2 inh: blocks growth of Plasmodium falciparum Dd2 parasites | 2.3% of 94,000 active | P. falciparum Dd2 growth, SYBR Green, 72 h; hits give low values | activity change, % at 10 µM; in the data active means activity change below about -80%; inconclusive means no clear call, values can overlap the other calls
T cruzi growth-1: T. cruzi proliferation inhibition; T. cruzi beta-gal in NIH3T3, GalScreen luminescence, 90 h; inhibition, % at 8.34 µM; 5.9% of 77,000 active; AID 624255;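 active means mean inhibition above about 93%, with at least 55% of replicates each passing it, limit read from the data, passing the limit was not always enough; inconclusive means only one of those two conditions holds; inactive means neither condition holds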
T cruzi growth-2: inhibitors of T. cruzi proliferation. shares compounds with T cruzi growth-1. T. cruzi beta-gal in NIH3T3, GalScreen luminescence, 90 h. inhibition, % at 8.35 µM. 72% of 5,600 active;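 active means mean replicate inhibition above about 95% and at least 55% of replicates individually reaching it, limit read from the data; inconclusive means only one of the two criteria is met; inactive means neither criterion is met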
T cruzi growth-3: inhibitors of T. cruzi proliferation; shares compounds with T cruzi growth-1; T. cruzi beta-gal in NIH3T3, GalScreen luminescence, 90 h; inhibition, % at 2.09 µM; 21% of 5,600 active;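 active means mean inhibition above about 95%, with at least 55% of replicates also reaching it, limit read from the data; inconclusive means meets just one of the two conditions; inactive means meets neither condition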
3T3 cytotox: cytotoxicity in mouse NIH/3T3 fibroblasts; NIH/3T3 viability, CellTiter-Glo ATP luminescence, 90 h; shares compounds with T cruzi growth-1; 14% of 5,600 active; cytotoxicity (signal decrease), % at 8.35 µM;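 active means mean signal decrease across replicates above about 35% based on untreated-well scatter, with enough replicates individually passing, limit read from the data; inconclusive means no rule stated though some were filed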
3T3 cytotox 2: cytotoxicity in mouse NIH/3T3 fibroblasts; shares compounds with T cruzi growth-1; NIH/3T3 viability, CellTiter-Glo ATP luminescence, 90 h; 56% of 5,600 active; inhibition, % at 24.9 µM;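 active means mean loss of cell viability signal at or above a set limit, and enough replicates individually reaching it; inconclusive means meets only the mean limit or only the replicate share; inactive means meets neither condition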
Numbers stand for hits; . = inactive; ? = inconclusive; / = no result given.

SMILES	C diff growth	Pf Dd2 inh	T cruzi growth-1	T cruzi growth-2	T cruzi growth-3	3T3 cytotox	3T3 cytotox 2
CN(C)C(=O)c1cccc(-c2ccc([C@@H]3[C@H]4CN(C(=O)C5CCC5)CC(=O)N4[C@H]3CO)cc2)c1	.	.	/	/	/	/	/
C[C@@H](O)C#Cc1ccc2c(c1)O[C@H](CN(C)Cc1ccncc1)[C@@H](C)CN([C@@H](C)CO)S2(=O)=O	.	.	.	/	/	/	/
C/C=C/c1cnc2c(c1)C(=O)N([C@H](C)CO)C[C@@H](C)[C@@H](CN(C)Cc1ccc(F)cc1)O2	.	.	119	?	.	.	?
C[C@H](CO)N1C[C@H](C)[C@@H](CN(C)C(=O)Cc2ccccc2)Oc2ncc(-c3ccccc3)cc2C1=O	.	.	.	/	/	/	/
C[C@@H]1CCCCO[C@H](CN(C)Cc2ccc(C(F)(F)F)cc2)[C@H](C)CN([C@@H](C)CO)C(=O)c2cc(NC(=O)CCC(F)(F)F)ccc2O1	.	?	.	/	/	/	/
C[C@@H]1CN([C@H](C)CO)S(=O)(=O)c2ccc(C#CCN(C)C)cc2O[C@H]1CN(C)C(=O)c1ccccc1F	.	.	.	/	/	/	/
C[C@H]1CN([C@@H](C)CO)C(=O)c2cccc(NS(=O)(=O)c3cn(C)cn3)c2O[C@@H]1CN(C)Cc1ccc(C(=O)Nc2ccccc2N)cc1	.	.	/	/	/	/	/
COc1cccc(CNC(=O)C[C@@H]2CC[C@@H](NC(=O)C3CC3)[C@@H](CO)O2)c1	.	.	/	/	/	/	/
CO[C@@H]1CN(C)C(=O)c2ccc(NC(=O)Cc3ccccc3)cc2OC[C@@H](C)N(CCc2ccccc2)C[C@H]1C	/	.	99.1	99.7	103.6	.	.
C[C@H](CO)N1C[C@H](C)[C@H](CN(C)C(=O)Nc2ccc(F)cc2)Oc2ccc(N(C)C)cc2C1=O	.	.	.	/	/	/	/
COc1ccc(S(=O)(=O)N2CC[C@H]3[C@@H](CO)N(C)c4ccc(C5=CCCCC5)cc4[C@H]32)cc1	.	.	?	.	108.3	.	70.4
CNC(=O)C[C@@H]1CC[C@@H]2[C@H](COc3ccc(NS(=O)(=O)c4cccc(F)c4)cc3C(=O)N2C)O1	.	.	.	/	/	/	/
C[C@H]1CN([C@@H](C)CO)C(=O)c2cccc(NC(=O)Nc3ccc(C(F)(F)F)cc3)c2O[C@H]1CN(C)Cc1ccc(Cl)c(Cl)c1	.	.	?	98	105	.	103
Cc1noc(C)c1NC(=O)N(C)C[C@H]1Oc2c(NC(=O)Nc3ccc(C(F)(F)F)cc3)cccc2C(=O)N([C@H](C)CO)C[C@H]1C	/	.	.	/	/	/	/
Cc1ccccc1S(=O)(=O)N(C)C[C@@H]1OCc2ccccc2-c2c(n(C)c3ccccc23)C(=O)N([C@@H](C)CO)C[C@H]1C	/	?	.	/	/	/	/
Cc1ccc(S(=O)(=O)Nc2ccc3c(c2)C(=O)N([C@H](C)CO)C[C@@H](C)[C@H](CN(C)Cc2ccccc2)OCCCC[C@@H](C)O3)cc1	.	.	93	109	.	.	86
N#C[C@@H]1[C@H](c2ccc(-c3cccc(F)c3)cc2)[C@@H](CO)N1c1nc(-c2ccccc2)cs1	.	.	/	/	/	/	/
COc1ccc(CN(C)C[C@H]2OCCCC[C@H](C)Oc3ccc(NS(=O)(=O)c4ccc(Cl)cc4)cc3C(=O)N([C@H](C)CO)C[C@H]2C)cc1	.	?	.	/	/	/	/
C[C@H](CO)N1C[C@H](C)[C@H](CN(C)S(=O)(=O)c2ccccc2)Oc2cc(-c3cccc(F)c3)ccc2S1(=O)=O	.	.	120.1	96.6	99.6	.	34.2
Cn1cnc(CCNC(=O)C[C@@H]2CC[C@H]3[C@@H](COC[C@@H](O)CN3C(=O)C3CC3)O2)c1	.	.	104	102	.	.	.
Cc1noc(C)c1S(=O)(=O)N(C)C[C@@H]1OCCCC[C@H](C)Oc2ccc(NC(=O)c3ccccc3)cc2C(=O)N([C@H](C)CO)C[C@H]1C	.	.	.	/	/	/	/
COc1ccc2c3c(n(C)c2c1)[C@@H](CO)N(Cc1ccccc1)CC31CN(S(=O)(=O)c2ccc(C)cc2)C1	.	.	/	/	/	/	/
C[C@H](CO)N1C[C@H](C)[C@H](CN(C)C(=O)Nc2cccc3ccccc23)Oc2ccc(NC(=O)Nc3ccc(C(F)(F)F)cc3)cc2C1=O	.	.	.	/	/	/	/
C[C@H]1CCCCO[C@@H](CN(C)Cc2ccc(C(F)(F)F)cc2)[C@@H](C)CN([C@@H](C)CO)C(=O)c2cc(NC(=O)Nc3cccc4ccccc34)ccc2O1	.	.	?	108	108	.	.
